CD40 NFkB inh: CD40 pathway inhibition in BL2 cells | BL2 NF-kB luciferase reporter, CD40L-induced, 4 h | 83,000 tested, 0.94% active | inhibition, % at 10 µM;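 active = mean inhibition of at least 50% with a set share of replicates also reaching that level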;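 note: 0% = neutral control wells and 100% = IKK inhibitor VII at 50 µM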
* = called active by the depositor; [ ] = dose if it differs, or a comment. The sample as a whole holds a higher share of hits than the screen did.

SMILES	CD40 NFkB inh
C[C@@H]1CN([C@@H](C)CO)C(=O)Cc2cc(NS(=O)(=O)c3ccc(F)cc3)ccc2O[C@@H]1CN(C)Cc1ccncc1	3.3[25 µM]
O=C(COc1cccnc1[N+](=O)[O-])c1ccc(Cl)s1	92.2*
CC(C)(C)NCC(=Cc1ccccc1)C(=O)c1ccccc1	51.7*
Clc1nc(CN2CCOCC2)nc2sc3c(c12)CCC3	-1.3
Cc1nnc(N2CCOCC2)c2nn(-c3ccccc3)c(C)c12	3.9
CCC(=O)N1[C@H](CNC(C)=O)[C@H](c2ccc(-c3cccc(F)c3)cc2)[C@@H]1CO	1.7
O=C(C1CCOCC1)N1C[C@@H]2[C@H](c3ccccc31)[C@@H](CO)N2C(=O)Nc1ccccc1F	3.9[25 µM]
CCCSc1nc(C)c2cc(C)cc(C)c2n1	7.9
Cc1c(CCOC(=O)C23CC4CC(CC(C)(C4)C2)C3)sc[n+]1CC(=O)c1ccccc1	41.9
Cn1cc(/C=C/C(=O)c2ccccc2)c2ccccc21	33.2*
CN(C)C(=O)c1cccc(-c2ccc(C3[C@H]4CNC[C@@H]3N4C(=O)Nc3cc(F)ccc3F)cc2)c1 (some centres undefined)	5.5
CNC[C@@H]1OCCCC[C@H](C)Oc2ccc(NC(=O)Nc3ccc(OC)cc3)cc2C(=O)N([C@H](C)CO)C[C@H]1C	-9.7[25 µM]
COc1ccccc1-c1ccc2c(c1)O[C@@H](CN(C)CC1CCOCC1)[C@@H](C)CN([C@@H](C)CO)S2(=O)=O	-6.0[25 µM]
COc1ccc(S(=O)(=O)Nc2ccc3c(c2)C(=O)N([C@H](C)CO)C[C@@H](C)[C@H](CN(C)C(=O)Nc2ccc(C(F)(F)F)cc2)OCCCC[C@@H](C)O3)cc1	4.6
N#C[C@@H]1[C@H](c2ccc(-c3cccc(F)c3)cc2)[C@@H](CO)N1C(=O)NC1CCCCC1	3.5
O=C(Nc1ccc2c(c1)[C@@H]1C[C@@H](CC(=O)N3CCCCC3)O[C@H](CO)[C@@H]1O2)NC1CCCCC1	1.4[25 µM]
O=C(CCl)N=c1sccn1Cc1ccc(Cl)cc1Cl	88.9*
C[C@H](CO)N1C[C@H](C)[C@@H](CN(C)Cc2ccc(Cl)c(Cl)c2)Oc2ccc(NS(=O)(=O)c3ccc(Cl)cc3)cc2CC1=O	14.4
CC(C)C(=O)Nc1ccc2c(c1)C(=O)N(C)[C@@H]1CC[C@@H](CC(=O)NCCc3ccccc3)O[C@@H]1CO2	-2.5[25 µM]
Nn1c(-c2ccccn2)nnc1-c1ccccn1	-36.4
CO[C@H]1CN(C)C(=O)c2ccc(NC(=O)C3CCCCC3)cc2OC[C@@H](C)N(C)C[C@H]1C	12.6
Cc1ccc(S(=O)(=O)NCC(=O)OCc2cc(=O)oc3cc(C)ccc23)cc1	-6.1
Clc1nc(CN2CCCCC2)nc2sc3c(c12)CCCC3	55.2*
O=C(C[C@@H]1CC[C@H](NC(=O)CN2CCOCC2)[C@H](CO)O1)NC1CCC1	-8.5[25 µM]
O=c1oc(-c2cccnc2)nc2ccccc12	-4.5
SMILES	CD40 NFkB inh
CO[C@@H]1CN(C)C(=O)c2ccc(NC(=O)c3cc(C)on3)cc2OC[C@H](C)NC[C@@H]1C	-7.3[25 µM]
O=C(NC1CCC1)[C@@H]1[C@@H](CO)[C@@H]2Cn3c(cccc3=O)[C@@H]2N1CC1CCOCC1	1.6
COC(=O)c1ccccc1NC(=O)c1noc2c1CCCC2	-14.8
O=C(Nc1nnc(C2CC2)s1)c1cc2ccccc2o1	-60.5
Cc1cccc(S(=O)(=O)N2C[C@@H]3[C@H](c4ccccc42)[C@H](CO)N3Cc2ccc3c(c2)OCO3)c1	31.7[25 µM]
CC(C)NC(=O)Nc1ccc2c(c1)C(=O)N([C@@H](C)CO)C[C@H](C)[C@H](CN(C)C(=O)C1CCCCC1)OCCCC[C@@H](C)O2	-4.0[25 µM]
COc1ccc(S(=O)(=O)Nc2cccc3c2O[C@@H](CN(C)C(=O)Nc2cccc4ccccc24)[C@@H](C)CN([C@@H](C)CO)C3=O)cc1	-2.8[25 µM]
C[C@H]1CN([C@@H](C)CO)C(=O)c2c(c3ccccc3n2C)-c2ccccc2CO[C@H]1CN(C)Cc1ccccc1C(F)(F)F	7.7[25 µM]
COc1ccc(C(=O)Nc2ccc3c(c2)OCCO3)c(OC)c1	-26.2
C[C@H]1CCCCO[C@@H](CN(C)Cc2ccncc2)[C@@H](C)CN([C@@H](C)CO)C(=O)c2cc(NS(=O)(=O)c3ccc(Cl)cc3)ccc2O1	11.2[25 µM]
O=C(CN1CCCC1)N1c2ccccc2C=Cc2ccccc21	11.2
CCCC(=O)N1CC2(C1)CN(Cc1ccccc1F)[C@H](CO)c1c2c2ccc(OC)cc2n1C	-4.5[25 µM]
COc1cccc(NC(=O)N2[C@@H]3CNC[C@H]2C3c2ccc(-c3ccccc3)cc2)c1 (some centres undefined)	-18.7
COc1ccc(S(=O)(=O)Nc2ccc3c(c2)C(=O)N([C@@H](C)CO)C[C@H](C)[C@H](CN(C)Cc2ccncc2)OCCCC[C@H](C)O3)cc1	2.8
CC(=O)N1CC2(C1)[C@H](c1ccccc1)[C@@H](CO)N2Cc1ccccc1	-3.0[25 µM]
CCn1cc(S(=O)(=O)Nc2ccc3c(c2)OCCO3)cn1	75.9*
CC(C)NC(=O)Nc1cccc2c1O[C@H](CN(C)C(=O)NC(C)C)[C@H](C)CN(C)C2=O	-0.2
Cc1noc(C)c1S(=O)(=O)Nc1ccc2c(c1)C(=O)N([C@@H](C)CO)C[C@H](C)[C@H](CN(C)Cc1ccc3c(c1)OCO3)O2	-11.4[25 µM]
CC(C)NC(=O)N1[C@H](CO)[C@@H](c2ccccc2)[C@@H]1CNC(=O)CN(C)C	5.8
CCc1cc2c(COC(=O)c3cc(S(=O)(=O)N4CCOCC4)ccc3F)cc(=O)oc2cc1O	50.9*
O=S(=O)(Nc1cccnc1)c1ccc2c(c1)OCCO2	2.7
C[C@@H]1CN([C@H](C)CO)C(=O)c2c(c3ccccc3n2C)-c2ccccc2CO[C@@H]1CN(C)C(=O)Nc1cccc(Cl)c1Cl	38.4[25 µM]
CNS(=O)(=O)c1cccc(C(=O)OCC(=O)c2ccc3c(c2)OCCO3)c1	25.0
O=C(C[C@@H]1CC[C@@H]2[C@H](COC[C@@H](O)CN2CCC(F)(F)F)O1)NCc1ccc(Oc2ccccc2)cc1	19.5
C[C@@H]1CN([C@@H](C)CO)C(=O)c2c(c3ccccc3n2C)-c2ccccc2CO[C@@H]1CN(C)Cc1cccc(C(F)(F)F)c1	62.4*[25 µM]
SMILES	CD40 NFkB inh
CSc1nnc(CNC(=O)C23CC4CC(CC(C4)C2)C3)n1Cc1ccccc1	8.2
CO[C@H]1CC[C@@H]2CCOc3ccc(C#N)cc3C(=O)N(C)[C@@H](C)C(=O)N(C)C[C@H]1O2	7.6[25 µM]
O=C(NC(=O)c1ccccc1)Nc1ccccn1	108.1*
O=C(c1ccccc1)N1CCN(C(=O)N2CCOCC2)CC1	7.8
O=C(C[C@@H]1C[C@H]2c3cc(NC(=O)C4CCC4)ccc3O[C@H]2[C@@H](CO)O1)NC1CCCC1	-0.3[25 µM]
CCN(CC)CC(C)(C)C(=O)/C=C/c1ccc(/C=C/C(=O)C(C)(C)CN(CC)CC)cc1	74.8*
O=C(c1ccncc1)N1C[C@@H]2N[C@H](C1)C2c1ccc(-c2cccnc2)cc1 (some centres undefined)	6.3
